PubChem BioAssay
A number with no mark means an inactive call. The rule behind the calls is not given here.

The molecules below were run on Aerobactin synthetase IucA (Klebsiella pneumoniae hvKP1) (assay: IucA enzyme inhibition, primary screen, biochemical, Spectrum library (AID 1346200;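 note: 100% = wells without compound and 0% = wells lacking enzyme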)). Settings: malachite green pyrophosphate, A620, at 8 µM, hits give low values.

Row | SMILES | activity remaining [%]
1 | Oc1cc2c(cc1O)C1c3ccc(O)c(O)c3OCC1(O)C2 (stereo not given) | 109
2 | CC(C)CCCC(C)C1CCC2C3CC(=O)[C@H]4C[C@@H](O)CC[C@]4(C)C3CC[C@]12C (stereo not given in full) | 121
3 | C=CCc1ccc(O)c(OC)c1 | 115
4 | COC(=O)N/N=C/c1c[n+]([O-])c2ccccc2[n+]1[O-] | 109
5 | Nc1c(Br)cc(Br)cc1CNC1CCC(O)CC1 (stereo not given) | 93.2
6 | O=C1CC(c2ccc(O)c(O)c2)Oc2cc(O)cc(O)c21 (stereo not given) | 109
7 | CCOC(=O)[C@H](CCc1ccccc1)N[C@H](C)C(=O)N1C2CCCCC2C[C@H]1C(=O)O (stereo not given in full) | 119
8 | CC(C)CCCC(C)[C@H]1CCC2C3CC[C@H]4CC(=O)CC[C@]4(C)C3CC[C@@]21C (stereo not given in full) | 102
9 | C=CCSSSCC=C | 91.6
10 | O=c1cc(-c2ccc(O)cc2)oc2cc(O[C@@H]3O[C@H](CO)[C@@H](O)[C@H](O)[C@H]3O)cc(O)c12 | 101
11 | COC1=CC(C)[C@@H]2C[C@H]3OC(=O)C[C@H]4C(C)=C(OC)C(=O)C([C@@]34C)[C@@]2(C)C1=O (stereo not given in full) | 97.8
12 | CC(C)(C)NCC(O)COc1cccc2c1CCCC2=O (stereo not given) | 91.1
13 | CC(=O)[C@H]1CCC2C3CC=C4C[C@@H](OC(=O)CCC(=O)O)CC[C@]4(C)C3CC[C@@]21C (stereo not given in full) | 117
14 | COc1cccc2c1CCC1=CC(=O)CC[C@@]12C | 111
15 | C=CCCCCCCCCCCCC(O)CC(O)COC(C)=O (stereo not given) | 116
16 | CC1(C)S[C@@H]2[C@H](NC(=O)Cc3ccccc3)C(=O)N2[C@H]1C(=O)O | 111
17 | CC(=O)O[C@@H]1CC[C@@]2(C)C(CC[C@]3(C)C2CC=C2C4CC(C)(C)CC[C@]4(C(=O)O)CC[C@]23C)C1(C)C (stereo not given in full) | 96.2
18 | COc1ccc(CN(CCN(C)C)c2ncccn2)cc1 | 120
19 | NC(N)=Nc1nc(CSCC/C(N)=N\S(N)(=O)=O)cs1 | 113
20 | COc1c(O)cc2c(c1O)[C@H]1O[C@H](CO)[C@@H](O)[C@H](O)[C@@H]1OC2=O | 112

Row | SMILES | activity remaining [%]
21 | O=C(O)c1c2ccccc2cc2ccccc12 | 116
22 | COc1ccc(NS(=O)(=O)c2ccc(N)cc2)nn1 | 111
23 | CC1=CC(=O)CC(C)(C)C1(O)/C=C/C(C)=C\C(=O)O (stereo not given) | 117
24 | Cc1c(C)c2c(c(C)c1O)CCC(C)(CCCC(C)CCCC(C)CCCC(C)C)O2 (stereo not given) | 105
25 | COc1ccc2cc1Oc1ccc(cc1)C[C@H]1c3cc(c(OC)cc3CCN1C)Oc1c(OC)c(OC)cc3c1[C@H](C2)N(C)CC3 | 108
26 | CC(=O)Oc1ccc2c(c1)CCC1C2CC[C@@]2(C)C1C[C@@H](OC(C)=O)[C@@H]2OC(C)=O (stereo not given in full) | 97.3
27 | COc1cc(O)c(C(=O)/C=C/c2ccc(OC)c(O)c2)c(OC)c1 | 105
28 | CCCCCCCCCCCC1=C(O)C(=O)C=C(O)C1=O | 102
29 | CC(C)(C)NC[C@@H](O)COc1nsnc1N1CCOCC1 | 99.4
30 | O=c1c(O)cc([C@H]2Oc3cc(O)cc(O)c3C[C@H]2O)cc2c([C@H]3Oc4cc(O)cc(O)c4C[C@@H]3O)cc(O)c(O)c12 | 104
31 | CC(=O)OCC(=O)[C@@]12OC(C)(C)O[C@@H]1CC1C3C[C@H](F)C4=CC(=O)C=C[C@]4(C)[C@@]3(F)[C@@H](O)C[C@@]12C (stereo not given in full) | 100
32 | OCc1c[nH]c2ccccc12 | 118
33 | Oc1c(Cl)cc(Cl)c(Cl)c1Cc1c(O)c(Cl)cc(Cl)c1Cl | 118
34 | CC(=O)OC/C=C(C)/C=C/C=C(C)/C=C/C1=C(C)CCCC1(C)C | 92.2
35 | CC(Cc1cccc(C(F)(F)F)c1)NCCOC(=O)c1ccccc1 (stereo not given) | 98.2
36 | CCCCC1(COC(=O)CCC(=O)O)C(=O)N(c2ccccc2)N(c2ccccc2)C1=O | 110
37 | CC(=O)O[C@@H]1C[C@@]23C[C@@]24CC[C@H](O[C@@H]2OC[C@@H](O)[C@H](O)[C@H]2O)C(C)(C)C4CCC3[C@]2(C)C[C@@H]3OC4(C[C@@H](C)[C@@H]3[C@@]12C)O[C@H](O)[C@]1(C)O[C@H]41 (stereo not given in full) | 87.7
38 | Cc1noc(NS(=O)(=O)c2ccc(N)cc2)c1C | 117
39 | NCCC(=O)N[C@@H](Cc1cnc[nH]1)C(=O)O | 106
40 | Cc1ccc(O)cc1 | 102
